Measurements published in PubChem BioAssay.
For part of these data: Measured potencies and affinities stand elsewhere. Calls of active or inactive are those of the source.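 The calls were made as follows, unless noted: active = earlier screen potentiator hit that boosts the TRPC4 ion channel at some dose, with a dose response; inactive = no potentiation, no dose response, or not a prior hit.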

Tests used:
[1] = system: TRPC4 beta (transient receptor potential cation channel C4), mouse; assay: TRPC4 cation channel opening, retest – cell-based, Fluo4 calcium, HEK293 TRPC4beta/mu-opioid, duplicates, 10 µM, confirmation (AID 2426;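 active = fluorescence ratio normalized to control raised more than 50% in primary screen plus both repeat runs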;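 as to activation: percent rise of integrated ratio over buffer wells lacking compound which define 0%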); conditions: Fluo4 calcium fluorescence, at 10 µM; stronger effect = higher value
[2] = system: transient receptor potential cation channel C4 beta (TRPC4), mouse; assay: TRPC4 cation channel opening, second retest – cell-based, second round, Fluo4, HEK293 TRPC4beta/mu-opioid, 1 µM, confirmation (AID 2461;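 active = primary screen active and over 50% activation in each of two duplicate runs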;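 as to activation: 0% = wells without test compound as baseline of integrated fluorescence ratio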); conditions: Fluo4 calcium fluorescence, at 1 µM; stronger effect = higher value
[3] = system: TRPC4 (transient receptor potential cation channel C4 beta), mouse; assay: potentiation of DAMGO EC20 TRPC4 response – cell-based, second round, Fluo-4, HEK293 TRPC4beta/mu-opioid, 1 µM, confirmation (AID 2554;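 active = primary screen hit whose fluorescence ratio, in both repeats, exceeds the weak agonist control mean by 3 SD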); conditions: DAMGO EC20, Fluo-4 calcium flux, at 1 µM; stronger effect = higher value
[4] = system: TRPC4 beta (transient receptor potential cation channel C4), mouse; assay: potentiation of DAMGO EC20 TRPC4 response – cell-based, Fluo-4, HEK293 TRPC4beta/mu-opioid, confirmation (AID 2555;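 active = primary screen hit whose calcium fluorescence ratio, in both repeats, exceeds the weak agonist control mean by 3 SD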); conditions: DAMGO EC20, Fluo-4 calcium flux, at 10 µM; stronger effect = higher value
[5] = target: Short transient receptor potential channel 4 (Mus musculus) (UniProt Q9QUQ5); assay: blockers of DAMGO-evoked TRPC4 calcium flux – cell-based, Fluo4, HEK293 TRPC4beta/mu-opioid, confirmation (AID 2636;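 active = calcium signal cut by more than 3 SD below the full-agonist control yet still positive, in both repeats and the earlier primary screen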); conditions: at 10 µM; stronger effect = higher value
Sequence of Short transient receptor potential channel 4 (Mus musculus) (Q9QUQ5 whole entry, looked up): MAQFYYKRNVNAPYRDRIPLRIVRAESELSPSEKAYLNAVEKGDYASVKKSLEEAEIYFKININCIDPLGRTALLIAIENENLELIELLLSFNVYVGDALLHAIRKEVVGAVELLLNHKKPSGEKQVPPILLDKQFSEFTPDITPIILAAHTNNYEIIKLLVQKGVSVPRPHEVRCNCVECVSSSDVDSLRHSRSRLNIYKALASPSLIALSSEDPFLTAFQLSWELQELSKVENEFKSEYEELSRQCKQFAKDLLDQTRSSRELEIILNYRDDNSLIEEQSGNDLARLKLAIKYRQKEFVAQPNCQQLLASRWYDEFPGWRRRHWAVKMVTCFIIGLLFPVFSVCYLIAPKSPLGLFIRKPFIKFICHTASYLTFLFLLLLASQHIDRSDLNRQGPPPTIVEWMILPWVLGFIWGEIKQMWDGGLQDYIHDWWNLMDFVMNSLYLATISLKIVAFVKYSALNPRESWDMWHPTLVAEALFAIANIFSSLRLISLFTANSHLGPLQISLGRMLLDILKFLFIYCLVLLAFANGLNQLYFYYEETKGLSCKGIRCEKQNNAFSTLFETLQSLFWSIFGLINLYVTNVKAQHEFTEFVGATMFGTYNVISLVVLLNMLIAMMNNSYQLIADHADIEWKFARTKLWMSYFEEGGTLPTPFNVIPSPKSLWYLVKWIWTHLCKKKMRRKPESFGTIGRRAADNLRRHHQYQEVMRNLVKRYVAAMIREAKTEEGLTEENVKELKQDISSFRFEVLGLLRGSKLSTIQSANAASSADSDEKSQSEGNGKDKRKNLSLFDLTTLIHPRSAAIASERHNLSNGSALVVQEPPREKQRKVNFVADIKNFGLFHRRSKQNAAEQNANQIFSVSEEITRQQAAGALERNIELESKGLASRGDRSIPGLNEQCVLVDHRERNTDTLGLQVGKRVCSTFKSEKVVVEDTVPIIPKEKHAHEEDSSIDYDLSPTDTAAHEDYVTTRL

[6] = target: Short transient receptor potential channel 4 (Mus musculus) (UniProt Q9QUQ5); assay: blockers of DAMGO-evoked TRPC4 calcium flux – cell-based, second round, Fluo4, HEK293 TRPC4beta/mu-opioid, 1 µM, confirmation (AID 2637;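 active = calcium signal ratio cut to more than 3 SD under the fully stimulated control mean yet still positive, in both repeats and the primary screen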); conditions: at 1 µM; stronger effect = higher value
[7] = target: Short transient receptor potential channel 4 (Mus musculus) (UniProt Q9QUQ5); assay: potentiation of DAMGO-evoked TRPC4 calcium signal – cell-based, HEK293 TRPC4/mu-opioid, Fluo-4 calcium, EC20 DAMGO, dose response (AID 434941);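 also: calcium entry triggered by an EC20 dose of DAMGO at the co-expressed mu-opioid receptor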
[8] = target: Short transient receptor potential channel 4 (Mus musculus) (UniProt Q9QUQ5); assay: block of DAMGO-driven TRPC4 calcium entry – cell-based, HEK293 TRPC4/mu-opioid, Fluo-4 calcium, dose response (AID 434942;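 active = primary screen inhibitor hit that blocks the TRPC4 channel at some tested dose, yielding a dose curve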)
[9] = target: Short transient receptor potential channel 6 (Mus musculus) (UniProt Q61143); assay: TRPC6 blockade by TRPC4 inhibitor hits – cell-based, HEK293, membrane potential dye, duplicate, selectivity assay for TRPC4 inhibitor project, confirmation (AID 434948;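 active = active in primary screen and both duplicates, each dropping signal beyond three positive-control SD with fluorescence still positive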); conditions: HEK293 TRPC6, membrane potential dye fluorescence, at 10 µM, stimulated with maximal-effect acetylcholine; stronger effect = higher value
Sequence of Short transient receptor potential channel 6 (Mus musculus) (Q61143 whole entry, looked up): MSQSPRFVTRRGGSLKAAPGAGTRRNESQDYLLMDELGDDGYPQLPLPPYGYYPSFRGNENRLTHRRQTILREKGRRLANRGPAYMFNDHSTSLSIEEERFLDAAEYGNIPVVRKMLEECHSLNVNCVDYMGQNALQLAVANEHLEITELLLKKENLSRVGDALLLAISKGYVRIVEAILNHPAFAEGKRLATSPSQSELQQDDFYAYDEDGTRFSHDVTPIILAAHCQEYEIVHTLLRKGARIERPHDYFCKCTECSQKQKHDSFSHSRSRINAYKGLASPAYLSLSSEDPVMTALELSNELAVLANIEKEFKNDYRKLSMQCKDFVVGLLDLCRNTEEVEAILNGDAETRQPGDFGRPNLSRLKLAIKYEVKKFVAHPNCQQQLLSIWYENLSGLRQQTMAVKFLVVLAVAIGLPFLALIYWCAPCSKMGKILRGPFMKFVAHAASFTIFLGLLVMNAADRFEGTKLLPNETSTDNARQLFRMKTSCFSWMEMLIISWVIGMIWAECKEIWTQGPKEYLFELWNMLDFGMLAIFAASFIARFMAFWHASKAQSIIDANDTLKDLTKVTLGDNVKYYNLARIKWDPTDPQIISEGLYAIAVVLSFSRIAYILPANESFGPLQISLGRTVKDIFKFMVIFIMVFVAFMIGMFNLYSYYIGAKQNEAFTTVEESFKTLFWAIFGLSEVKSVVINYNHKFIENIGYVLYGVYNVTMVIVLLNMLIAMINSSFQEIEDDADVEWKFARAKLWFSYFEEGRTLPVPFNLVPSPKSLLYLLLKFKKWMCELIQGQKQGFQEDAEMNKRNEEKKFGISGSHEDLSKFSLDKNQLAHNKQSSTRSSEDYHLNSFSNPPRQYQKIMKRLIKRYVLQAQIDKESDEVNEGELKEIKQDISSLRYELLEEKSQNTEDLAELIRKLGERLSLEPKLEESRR

[10] = target: Short transient receptor potential channel 6 (Mus musculus) (UniProt Q61143); assay: TRPC6 opening by TRPC4 activator hits – cell-based, HEK293, membrane potential dye, duplicate, selectivity assay for TRPC4 activator project, confirmation (AID 434950;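 active = membrane potential signal rise above negative control mean plus 3 SD in both duplicates, also active in the earlier TRPC4 screen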;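 as to activation: 0% = buffer only wells and 100% = acetylcholine maximal-effect wells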); conditions: HEK293 TRPC6, membrane potential fluorescence, at 10 µM; activation: stronger effect = higher value; outcome: activation
[11] = target: Short transient receptor potential channel 6 (Mus musculus) (UniProt Q61143); assay: positive modulators of mouse TRPC6 channel – HEK293 cells, membrane potential dye, duplicate, selectivity assay for TRPC4 potentiator project, confirmation (AID 434952;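 active = compound raising the membrane signal above positive-control mean plus 3 SD in both repeats, and a primary screen hit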); conditions: HEK293 TRPC6, membrane potential dye fluorescence, at 10 µM, maximal acetylcholine added after compound; stronger effect = higher value
[12] = target: Short transient receptor potential channel 4 (Mus musculus) (UniProt Q9QUQ5); assay: calcium flux activators in TRPC4/5HT1a cells, counter-screen for TRPC4 activator project, cell-based, second counter screen, HEK293 TRPC4/5HT1a, Fluo-4 (AID 434977;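 active = calcium signal rise above buffer-control mean plus 5 SD in both duplicates, and also a hit in the primary screen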;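 as to activation: plate controls were assay buffer for no effect and maximal serotonin response for full effect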); conditions: Fluo-4 calcium flux, at 10 µM; stronger effect = higher value
[13] = serotonin-gated TRPC4 signal block – cell-based, second counter screen, HEK293 TRPC4/5HT1a, Fluo-4, counter-screen for TRPC4 inhibitor project, confirmation (AID 434978;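 active = primary screen active whose calcium signal fell more than 3 SD beyond the full-serotonin control mean in both duplicate plates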;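 also: serotonin given first at submaximal then at maximal dose after compound preincubation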); conditions: Fluo-4 calcium flux, at 10 µM, serotonin added to trigger calcium flux; stronger effect = higher value
[14] = system: TRPC4 (mouse), co-expressed with 5HT1a in HEK293; assay: enhancement of serotonin-evoked TRPC4 response – cell-based, second counter screen, HEK293 TRPC4/5HT1a, Fluo-4, counter-screen for TRPC4 potentiator project, confirmation (AID 434979;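 active = signal rise over 3 SD above mean of control wells given weak agonist, in both repeats and first screen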); conditions: Fluo-4 calcium flux, at 10 µM, serotonin added at its EC20 dose; stronger effect = higher value
[15] = nonspecific calcium rise without TRPC4 – cell-based, HEK293 mu-opioid receptor line, counter-screen for TRPC4 activator project, confirmation (AID 449723;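 active = hit in primary screen, with calcium signal over 5 SD above buffer well mean in both duplicates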;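 also: counter screen cells carry the mu-opioid receptor alone and lack TRPC4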); conditions: HEK293 mu-opioid cells, Fluo-4 calcium fluorescence, at 10 µM; stronger effect = higher value
[16] = nonspecific potentiation of DAMGO calcium response – cell-based, HEK293 mu-opioid receptor line, counter-screen for TRPC4 allosteric potentiator project, confirmation (AID 449724;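 active = calcium signal rise more than 3 SD above the low-dose agonist control mean, in both duplicate plates and the primary screen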;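 also: HEK293 cells carrying mu-opioid receptor only with no TRPC4 channel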); conditions: HEK293 mu-opioid receptor cells, Fluo-4 calcium flux, at 10 µM, compound added before EC20 DAMGO stimulus; stronger effect = higher value

O=C1c2ccccc2S(=O)(=O)c2cc(C(=O)N(c3ccccn3)c3ccccn3)ccc21
active: activation [1] 107% | activation [12] 99.8% | activation [15] 25.6%
inactive: outcome [2] | outcome [3] | outcome [4] | outcome [5] | outcome [6] | outcome [7] | outcome [8] | outcome [9] | outcome [10] | outcome [11] | outcome [13] | outcome [14] | outcome [16]

COc1ccc(Cl)cc1C(=O)Nc1ccccc1N1CCN(C)CC1
inactive: outcome [2] | outcome [3] | outcome [4] | outcome [5] | outcome [6] | outcome [7] | outcome [8] | outcome [9] | outcome [10] | outcome [11] | outcome [13] | outcome [14] | outcome [15] | outcome [16]
active: activation [1] 120% | activation [12] 16%

COc1cc2c(cc1OC)C(C)N(C(=O)C(NC(=O)c1ccccc1)C(C)C)CC2 (stereo not given)
inactive: outcome [2] | outcome [3] | outcome [4] | outcome [5] | outcome [6] | outcome [7] | outcome [8] | outcome [9] | outcome [11] | outcome [12] | outcome [13] | outcome [14] | outcome [15] | outcome [16]
active: activation [1] 130% | activation [10] 31%

Cc1sc2ncnc(NCC(c3ccco3)N(C)C)c2c1C (stereo not given)
inactive: outcome [3] | outcome [4] | outcome [5] | outcome [6] | outcome [7] | outcome [8] | outcome [9] | outcome [10] | outcome [11] | outcome [13] | outcome [14] | outcome [15] | outcome [16]
active: activation [1] 202% | activation [2] 116% | activation [12] 91.1%

CN(C)C(CNC(=O)c1cccc(S(=O)(=O)N(C)C)c1)c1ccccc1 (stereo not given)
inactive: outcome [2] | outcome [3] | outcome [4] | outcome [5] | outcome [6] | outcome [7] | outcome [8] | outcome [9] | outcome [11] | outcome [12] | outcome [13] | outcome [14] | outcome [15] | outcome [16]
active: activation [1] 84% | activation [10] 39.5%

Cc1ccc(Cn2c(SCCN3CCCCC3)nc3c2c(=O)n(C)c(=O)n3C)cc1
inactive: outcome [2] | outcome [5] | outcome [6] | outcome [7] | outcome [8] | outcome [9] | outcome [10] | outcome [11] | outcome [13] | outcome [15] | outcome [16]
active: activation [1] 114% | potentiation [3] 8% | potentiation [4] 13% | activation [12] 8.42% | potentiation [14] 81%

COc1ccc(C(=O)NNC(=S)NC(=O)c2cccs2)cc1
inactive: outcome [1] | outcome [2] | outcome [3] | outcome [4] | outcome [5] | outcome [6] | outcome [7] | outcome [8] | outcome [9] | outcome [11] | outcome [13] | outcome [14] | outcome [15] | outcome [16]
active: activation [10] 41.5% | activation [12] 42.7%

Clc1cccc(OCCN2CCNCC2)c1
inactive: outcome [3] | outcome [4] | outcome [5] | outcome [6] | outcome [7] | outcome [8] | outcome [9] | outcome [10] | outcome [11] | outcome [13] | outcome [14] | outcome [15] | outcome [16]
active: activation [1] 66% | activation [2] 54% | activation [12] 31.1%

COc1ccc(C(=O)C2CCCN(Cc3ccc(Sc4nncn4C)o3)C2)cc1F (stereo not given)
active: activation [1] 164% | activation [2] 87% | activation [10] 36% | activation [12] 9.87%
inactive: outcome [3] | outcome [4] | outcome [5] | outcome [6] | outcome [7] | outcome [8] | outcome [9] | outcome [11] | outcome [13] | outcome [14] | outcome [15] | outcome [16]

O=C(NC1CC1)C1=C[C@H](c2csc3ccccc23)C[C@H](OCc2ccc(CO)cc2)O1
inactive: outcome [1] | outcome [2] | outcome [3] | outcome [4] | outcome [5] | outcome [6] | outcome [7] | outcome [8] | outcome [9] | outcome [11] | outcome [12] | outcome [13] | outcome [14] | outcome [15] | outcome [16]
active: activation [10] 35.5%

COc1cccc(C(=O)NC2CCCN(C3Cc4ccccc4C3)C2)c1OC (stereo not given)
active: activation [1] 132% | activation [10] 57.5% | activation [12] 82.8%
inactive: outcome [2] | outcome [3] | outcome [4] | outcome [5] | outcome [6] | outcome [7] | outcome [8] | outcome [9] | outcome [11] | outcome [13] | outcome [14] | outcome [15] | outcome [16]

CCCc1c(O)nc(SCCN(CC)CC)[nH]c1=O
inactive: outcome [3] | outcome [4] | outcome [5] | outcome [6] | outcome [7] | outcome [8] | outcome [9] | outcome [10] | outcome [11] | outcome [13] | outcome [14] | outcome [15] | outcome [16]
active: activation [1] 179% | activation [2] 82% | activation [12] 51.5%

COc1ccccc1N1CCN(C(c2cccs2)C(C)NC(=O)c2ccco2)CC1 (stereo not given)
active: activation [1] 73% | activation [10] 32%
inactive: outcome [2] | outcome [3] | outcome [4] | outcome [5] | outcome [6] | outcome [7] | outcome [8] | outcome [9] | outcome [11] | outcome [12] | outcome [13] | outcome [14] | outcome [15] | outcome [16]

COc1cccc(C(=O)OC2CCCN(C)C2)c1 (stereo not given)
active: activation [1] 135% | activation [2] 85% | activation [10] 43% | activation [12] 48.9%
inactive: outcome [3] | outcome [4] | outcome [5] | outcome [6] | outcome [7] | outcome [8] | outcome [9] | outcome [11] | outcome [13] | outcome [14] | outcome [15] | outcome [16]

COC(=O)NCC(c1ccc2c(c1)OCO2)N1CCN(c2ccc(OC)cc2)CC1 (stereo not given)
active: activation [1] 85%
inactive: outcome [2] | outcome [3] | outcome [4] | outcome [5] | outcome [6] | outcome [7] | outcome [8] | outcome [9] | outcome [10] | outcome [11] | outcome [12] | outcome [13] | outcome [14] | outcome [15] | outcome [16]
